# aSyn UTR act: Activators via SNCA 5'UTR binding, MLPCN; alpha-synuclein 5'UTR reporter, activators screen; actives 7.1% (n = 300,000); activity score, % (tested at 7.5 µM), hits read low; AID 1814; in the data active = activity score below about -60%
# An asterisk follows results filed as active. The list is a sample of the results.
SMILES,aSyn UTR act
Cc1ccccc1NC(=S)c1nc2ccccc2[nH]1,-144.9*
CC(=O)OC(CC(=O)O)C[N+](C)(C)C (configuration not stated),67.7
COc1ccc2c(C)nc(Nc3nc(-c4ccccc4)cc(=O)[nH]3)nc2c1,-635.1*
O=C(Nc1ccc(-c2cn3ccccc3n2)cc1)c1ccco1,-208.5*
COc1ccc(NC2=Nc3ccccc3CC2)cc1,-137.5*
COc1ccc(/C=N/NC(=O)Cc2cccs2)cc1,-69.7*
CC1CCc2sc(NC(=S)NC(=O)c3ccccc3)c(C#N)c2C1 (configuration not stated),-141.2*
Cc1oc2cc3c(C(=O)N4CCCCC4)c(C)oc3cc2c1C(=O)N1CCCCC1,-162.2*
CN1CCN(c2ccc(NC(=O)c3ccccc3Br)cc2)CC1,-119.8*
Cc1ccc2nc(NC(=O)COC(=O)c3ccncc3)sc2c1,-118.4*
CC1(C)CC(N=c2cc(-c3ccccc3)oc3ccc(Cl)cc23)CC(C)(C)N1,99.4
CCOC(=O)c1[nH]c2ccc(OC)cc2c1NC(=O)c1ccccc1C(=O)O,-65.4*
O=C(c1cc(-c2cccc(O)c2)on1)N1CCCC1,-106.5*
CC1CC(C)CN(S(=O)(=O)c2ccc(C(=O)Nc3nnc(-c4cccs4)o3)cc2)C1 (configuration not stated),60.3
CN(c1ccc(C(=O)NCCSC(C)(C)C)cc1)S(C)(=O)=O,-81.1*
c1ccc(-n2ncc3c(NC4CCCCCC4)ncnc32)cc1,-96.8*
NC(N)=N/N=C/c1ccc(OCc2ccc(Cl)cc2)cc1,-66.0*
CCOc1ccc(NC(=O)c2ccccc2OCC(=O)c2ccccc2)cc1,-83.3*
Nc1c(C(=O)c2ccc(Cl)cc2)oc2ccccc12,-111.1*
CC(=O)c1cccc(NC(=O)c2sc(Cl)nc2C)c1,-65.4*
O=C(Nc1ccccc1C(=O)NCCc1ccccc1)c1cnccn1,-68.4*
Cn1nc(-c2ccc(Cl)cc2)c2cc(C(=O)NCCN3CCOCC3)sc21,-106.8*
O=C(OCc1csc(-c2ccccc2)n1)c1ccccc1O,-148.7*
CC(C)C(=O)OCC(=O)Nc1ccc(N=Nc2ccccc2)cc1,-186.4*
Oc1ccc(/C=N/Nc2ncnc3c2ncn3Cc2ccccc2)cc1O,-67.0*
SMILES,aSyn UTR act
O=C(Cc1ccccc1[N+](=O)[O-])NCc1ccc2c(c1)OCO2,-122.6*
COc1cc(C)ccc1OCCOc1ccccc1Cl,-208.0*
COc1cc(O)c2c(=O)c3c(OC)c(O)ccc3oc2c1,-78.0*
Cc1ccc(NC(=O)c2ccc(CSc3nnnn3C)cc2)cc1,-165.1*
Clc1nc(-c2ccccn2)nc2scc(-c3ccccc3)c12,-206.4*
COc1ccc(-c2nc3c4ccccc4[nH]c(=O)n3n2)cc1,-82.4*
C/C(=N/N=C/c1ccccc1O)c1ccccc1O,-240.0*
COc1c(Cl)cc(C(=O)NN)cc1Cl,98.7
Cc1ccccc1-c1nnc(SCc2ccccc2)o1,-190.7*
Cn1cccc1C(=O)C(=O)Nc1ccc(F)c(F)c1,-175.8*
C=CCNc1nc(N)c([N+](=O)[O-])c(N2CCCCCC2)n1,69.3
Cc1ccc2c(CNCc3ccco3)cc(=O)oc2c1,-64.9*
C/C(=N/NC(=O)c1ccc(C)s1)c1cccnc1,-70.4*
Cc1ccsc1/C=N/NC(=O)c1ccc([N+](=O)[O-])cc1,-88.0*
CC(=O)c1cccc(NC(=S)NC(=O)c2ccc(Cl)cc2)c1,-130.8*
CN(C)c1ccc(/C=C/c2nc3ccccc3c(=O)[nH]2)cc1,87.4
CC1CCC/C(=C(\C#N)c2nc(-c3cc4ccccc4oc3=O)cs2)C1 (configuration not stated),-122.1*
Cc1cc(C)c2c(N)c(C(=O)Nc3ccccc3Cl)sc2n1,-105.4*
Cc1ccc(/C=C/C(=O)c2ccc(O)cc2)cc1,-309.3*
COc1ccc(OC)c(NC(=O)c2nc(S(=O)(=O)Cc3ccccc3)ncc2Cl)c1,99.5
Cc1ccc(-c2nc(-c3nccc4ccccc34)oc2-c2ccccc2)cc1,-136.8*
COc1ccc2[nH]c(=O)c(CN(c3ccccc3OC)S(=O)(=O)c3ccccc3)cc2c1,-69.2*
COc1ccccc1NC(=O)CSc1nnc(-c2ccccc2)o1,-89.9*
COc1ccc(C(=O)Nc2cc(C(=O)NCCc3ccccc3)ccc2Cl)cc1,-69.0*
CCOC(=O)C1(Cc2cccc(Cl)c2)CCCN(C(=O)c2cc(C)on2)C1 (configuration not stated),-72.1*
SMILES,aSyn UTR act
CCS(=O)(=O)N1CCC(C(=O)Nc2ccc3c(c2)CCC3)CC1,-83.4*
CCOC(=O)c1ccc(N=NN(C)C)cc1,-155.6*
CCCC(=O)N1CCN(c2nc3ccc(CC)cc3s2)CC1,-115.6*
CC(=O)c1sc(N/N=C/c2cccc(O)c2)nc1C,-337.9*
Cc1cc(NC(=O)c2coc(=O)c(Br)c2)ccc1C(C)C,-75.5*
COc1cc2ccccc2cc1C(=O)Nc1ccc(C)cc1,-185.8*
Cn1c(-c2ccc(-c3ccccc3)cc2)c[nH]c1=S,-172.7*
CCCCN1C(=O)CC(Nc2ccc(CC)cc2)C1=O (configuration not stated),-125.1*
Cc1cccc(C=Nc2ccccc2C(N)=O)c1,-69.8*
O=S(=O)(Cc1nc2ccccc2s1)c1ccccc1,-68.7*
Cc1cc(NC(=O)c2ccco2)no1,-61.8*
O=C(NC(=S)Nc1nc2c(ccc3ccccc32)s1)c1cccs1,-63.2*
Cc1ccc(C(=O)CN2C(=O)NC3(CCCCCC3)C2=O)c(C)c1,-131.7*
COc1cccc(C(=O)CSc2nccn2C)c1,-84.1*
NC(=S)N/N=C/c1ccc(C23CC4CC(CC(C4)C2)C3)cc1,-309.8*
O=C(CSc1nnc(-c2ccccc2Cl)o1)N1CCCC1,-68.4*
Cc1cc(=O)oc2cc(NC(=O)c3cc4ccccc4o3)ccc12,-93.7*
O=C(OCC(=O)c1cccc2ccccc12)c1ccc(CO)cc1,-98.2*
O=C(/C=C/c1ccccc1)Nc1cccnc1,-143.4*
COc1ccc(-c2oc3ncn(CCN4CCOCC4)c(=N)c3c2-c2ccc(OC)cc2)cc1,74.2
COC(=O)NCC(C)OC(=O)Nc1ccc(Cl)cc1 (configuration not stated),-94.8*
CCC(=O)Nc1ccccc1C(=O)C(=O)Nc1ccccc1,-69.5*
COc1ccc(C(=O)Nc2ccc(/C(C)=N/NC(=O)c3ccccc3O)cc2)cc1OC,-68.8*
N/C(=N\O)c1ccc(N2CCN(c3ncccc3C(F)(F)F)CC2)nc1,-97.8*
COc1ccc(CNC(=O)c2nc(S(=O)(=O)Cc3ccccc3)ncc2Cl)cc1,48.8
SMILES,aSyn UTR act
Cc1ccc(C(C)(C)NC(=O)C2CCC(=O)N(C3CCCCCC3)C2)cc1 (configuration not stated),-146.9*
CC(=O)c1ccc(NCCC(=O)c2ccccc2)cc1,-81.6*
COc1ccc(C(=O)Nc2cc(OC)cc(OC)c2)cc1,-61.7*
O=C(Nc1ccc(N2CCCC2)cc1)c1cc(Cl)ccc1Cl,-241.2*
CCCCNC(=S)N=Nc1c(O)[nH]c2ccccc12,-81.3*
Cc1ccc(NC(=O)N2CCCCCC2)cc1,-74.2*
C/C(=N\OCc1cccc(C(=O)O)c1)c1ccc(Cl)cc1,104.4
Cc1ccc(C)c(NC(=O)c2cc(=O)c3ccccc3o2)c1,-133.6*
